Data as given in PubChem BioAssay AID1159580 (chemical genetic matrix, 2015).
Hit rate of the full screen: of about 5,500 compounds, about 2,000 (36%) were called active. Not shown: some 18% with an inconclusive outcome. No stated cut-off is given here; in the data, active means normalized growth mostly below about 0.91 (no sharp cut-off); inconclusive means no clear call, values can overlap the other calls; inactive means mostly above about 0.92. Some of the results follow.

Experiment: chemical genetic growth profiling, strain panel (AID 1159580);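 further: tested at 20 µM; growth read once vehicle control cultures reached saturation at 30 °C; 1 = growth at the plate median or of vehicle wells; lower values mean less growth of the strain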
Conditions: S. cerevisiae deletion strains, growth OD

Measured: normalized growth

Cc1cc(=O)c2c(O)c3c(cc2o1)OC(C)(C)CC3
inactive: locus YAL013W, strain DEP1, hits give low values 1.01 | locus YBR021W, strain FUR4, hits give low values 1.07 | locus YBR229C, strain ROT2, hits give low values 1 | locus YCL029C, strain bik1, hits give low values 0.967 | locus YDL035C, strain GPR1, hits give low values 1.02 | locus YDL074C, strain BRE1, hits give low values 1.03 | locus YDL101C, strain DUN1, hits give low values 0.989 | locus YDL134C, strain PPH21, hits give low values 0.981 | locus YDL185W, strain tfp1, hits give low values 0.938 | locus YDL192W, strain arf1, hits give low values 0.965 | locus YDR101C, strain arx1, hits give low values 0.975 | locus YDR162C, strain NBP2, hits give low values 1.01 | locus YDR318W, strain mcm21, hits give low values 0.954 | locus YDR388W, hits give low values 0.966 | locus YDR502C, strain sam2, hits give low values 0.971 | locus YEL061C, strain CIN8, hits give low values 1 | locus YER110C, hits give low values 0.967 | locus YER155C, strain BEM2, hits give low values 0.995 | locus YER167W, strain BCK2, hits give low values 0.998 | locus YGL078C, strain dbp3, hits give low values 0.951 | locus YGL086W, strain mad1, hits give low values 0.983 | locus YGL248W, strain PDE1, hits give low values 1 | locus YGR078C, strain PAC10, hits give low values 0.998 | locus YGR135W, strain pre9, hits give low values 0.923 | locus YGR252W, strain gcn5, hits give low values 0.931 | locus YHR030C, strain SLT2, hits give low values 0.992 | locus YHR079C, strain IRE1 (second series), hits give low values 0.962 | locus YHR094C, strain hxt1, hits give low values 0.975 | locus YHR129C, strain ARP1, hits give low values 0.993 | locus YHR200W, strain rpn10, hits give low values 0.968 | locus YIL066C, strain RNR3, hits give low values 1.01 | locus YIL073C, strain SPO22, hits give low values 0.899 | locus YIL125W, strain kgd1, hits give low values 0.978 | locus YIR030C, strain dcg1, hits give low values 0.949 | locus YJL095W, strain BCK1, hits give low values 0.972 | locus YJL134W, strain LCB3, hits give low values 1 | locus YJL168C, strain set2, hits give low values 0.969 | locus YJL187C, strain SWE1 (second series), hits give low values 0.973 | locus YKL009W, strain mrt4, hits give low values 0.992 | locus YKL068W, hits give low values 0.976 | locus YKL085W, strain MDH1 (second series), hits give low values 1 | locus YKL085W, strain MDH1, hits give low values 1 | locus YKL190W, strain CNB1, hits give low values 1 | locus YKR001C, strain vps1, hits give low values 0.96 | locus YLR039C, strain RIC1, hits give low values 1.01 | locus YLR058C, strain SHM2, hits give low values 0.994 | locus YLR102C, strain apc9, hits give low values 0.975 | locus YLR268W, strain sec22, hits give low values 0.989 | locus YLR330W, strain CHS5, hits give low values 0.988 | locus YLR342W, strain FKS1 (second series), hits give low values 1.08 | locus YLR371W, strain rom2, hits give low values 0.95 | locus YLR418C, strain cdc73, hits give low values 0.972 | locus YML016C, strain PPZ1, hits give low values 1.01 | locus YML032C, strain rad52, hits give low values 0.963 | locus YML124C, strain tub3, hits give low values 0.971 | locus YMR078C, strain ctf18, hits give low values 0.951 | locus YMR223W, strain ubp8, hits give low values 0.959 | locus YMR263W, strain SAP30, hits give low values 0.973 | locus YMR307W, strain GAS1, hits give low values 1.21 | locus YNL067W, strain RPL9B, hits give low values 0.97 | locus YNL128W, strain TEP1, hits give low values 1 | locus YNL153C, strain GIM3, hits give low values 0.973 | locus YNL233W, strain BNI4, hits give low values 1.02 | locus YNL250W, strain rad50, hits give low values 0.967 | locus YNL271C, strain bni1, hits give low values 0.965 | locus YNL298W, strain CLA4, hits give low values 0.961 | locus YNL307C, strain MCK1, hits give low values 0.982 | locus YNL322C, strain KRE1, hits give low values 0.995 | locus YNR052C, strain pop2, hits give low values 0.949 | locus YOL012C, strain htz1 0.959 | locus YOL147C, strain pex11, hits give low values 0.967 | locus YOR061W, strain CKA2, hits give low values 1 | locus YOR069W, strain VPS5, hits give low values 0.997 | locus YOR136W, strain idh2, hits give low values 0.997 | locus YOR144C, strain elg1, hits give low values 0.973 | locus YOR184W, strain ser1, hits give low values 1 | locus YOR316C, strain cot1, hits give low values 0.964 | locus YPL055C, strain LGE1, hits give low values 1.05 | locus YPR119W, strain clb2, hits give low values 0.956 | locus YPR141C, strain kar3, hits give low values 0.946 | locus YPR163C, strain tif3, hits give low values 0.98 | locus YPR167C, strain met16, hits give low values 0.949 | strain wtn01, hits give low values 1
